From PubChem BioAssay AID651692 (Broad Institute, 2012)
Measured potencies and affinities stand elsewhere. Values without a mark were called inactive.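 Rule for the calls: active = fitted half-maximal concentration for loss of cell signal no higher than twice the top valid tested concentration; inconclusive = flat curve at 30 to 70% inhibition, or poor fit; inactive = flat within 30%, signal rise, or potency above limit.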

Assay: cytotoxicity toward MDA-MB-231 breast cancer cells – cell-based, CellTiter-Glo luminescence, cherry-pick, cytotoxicity control for RAD54 inhibitor project, dose response (AID 651692);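 note: 0% = median of sample compound wells and -100% = staurosporine control wells; more negative values mean stronger loss of viable cell signal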
Details: MDA-MB-231 viability, 24 h; series mostly up to 26 µM; activity change, negative = growth inhibition: at the top concentration

Structure (SMILES) | activity change, negative = growth inhibition [%]
CC1CCN(CCCNC(=O)c2cc3c(Cl)nc4ccccc4c3s2)CC1 | -10.9
Cc1ccc2nc(Cl)c3cc(C(=O)NCCCN4CCCC4)sc3c2c1 | -15.8
Cc1ccc2nc3c(cc(C(=O)NCCN4CCOCC4)c(=N)n3CCCN3CCOCC3)c(=O)n2c1 | 3.06
COc1ccc2c(c1)c1ncn(CCN3CCCC3)c(=O)c1n2C | 2.26
COc1ccccc1CNC(=O)c1cccs1 | -3.64
CCN(CC)CCCNC(=O)c1ccc2c3n(nc2c1)-c1ccc(Cl)cc1CO3 | 9.21
CCCCN(CC)CCNC(=O)c1cc2c(=O)n(C)c3ccccc3c2n1C | -11.7
NCCN1CCN(CCN)CC1 | 1.41
Cc1[nH]ccc2cc3nc4ccccc4c3cc12 | -23.1
CCCCN(CC)CCNC(=S)Nc1ccc2nc(N3CCN(C)CC3)cc(C)c2c1 | -2.61
CCOC(=O)c1cnc2c(C)cc(C)cc2c1NCCCN1CCOCC1 | 13.4
CCN(CC)Cc1cc(Nc2ccnc3cc(Cl)ccc23)ccc1O | -5.39
Cn1c(C(=O)NCCN2CCCCCC2)cc2c(=O)n(C)c3ccccc3c21 | 1.73
CCn1cc(C(=O)NCCN(C)C)c(=O)c2cc(F)c(N3CCN(C)CC3)cc21 | -6.57
CCN(CC)CCNC(=O)c1cc2c(=O)n(C)c3ccccc3c2n1C | -9.16
CNC(C)C#Cc1ccc2oc3cccc(OC)c3c(=O)c2c1 (centres undefined) | 3.46
Cc1ccc(-c2nc(C(=O)NCCCN(C)C)cc3c2[nH]c2ccccc23)cc1 | -18.9
CCCN1CCN(C(=S)Nc2ccc3nc(N4CCN(CC)CC4)cc(C)c3c2)CC1 | -3.6
CCN1CCN(c2nc(N)c([N+](=O)[O-])c(Nc3cccc(C)c3)n2)CC1 | -7.02
CCOC(=O)c1c(C)n(C)c2ccc(OCC(O)CN3CCN(C)CC3)cc12 (centres undefined) | 9.74

Structure (SMILES) | activity change, negative = growth inhibition [%]
CN1CCN(c2nc(-c3cccs3)nc3ccccc23)CC1 | 1.82
Oc1ccccc1-c1nc(NCCN2CCOCC2)c2ccccc2n1 | -3.97
Cc1cc2ccc3ccccc3c2cc1CN(C)C | -5.15
CN(C)CCCNc1nc2cc(-c3ccc4c(ccn4C)c3)sc2c(=O)n1C | -4.29
COc1cc2[nH]c3c(=O)n(CCN4CCCCC4)cnc3c2cc1OC | 1.1
COc1cccc(-c2nc(N3CCN(Cc4ccccc4)CC3)c3ccccc3n2)c1O | 9.26
CC1CCc2sc3nc(N4CCN(CCO)CC4)n4ncnc4c3c2C1 (centres undefined) | -3.77
COc1cc2[nH]c3c(=O)n(CCN(C(C)C)C(C)C)cnc3c2cc1OC | 14
O=C(Nc1nnc(COc2ccc(F)cc2)s1)c1ccco1 | 8.23
CN(C)CCCNc1nc2cc(-c3ccc(F)cc3)sc2c(=O)n1C | 1.98
C(=C/c1nccc2c1[nH]c1ccccc12)/c1ccc2c(c1)OCO2 | -17.9
Cc1nc2ccccc2c2oc(C(=O)NCCCN3CCC(C)CC3)cc12 | 3.18
COc1ccc2cc3cc(C(=O)NCCCN4CCC(C)CC4)oc3nc2c1 | 10.5
NC(=O)CN1CCN(CCN2C(=O)c3cccc4cccc(c34)C2=O)CC1 | 0.913
CCNCCNC(=O)c1c(O)c2cccc3c2n(c1=O)CCC3 | 1.14
Cn1c2ccccc2c(=O)c2cc(NCCCN3CCOCC3)ccc21 | 7.21
Cc1cc(NCCCN(C)C)n2c(nc3ccccc32)c1C#N | 6.97
O=C(NN1CCOCC1)c1cc(-c2ccc(Cl)c(Cl)c2)nc2ccccc12 | 0.843
Cc1ccc(-c2nc(NCCN(C)C)c3ccccc3n2)cc1 | 1.78
